Among the data in PubChem BioAssay (Tox21) are Potency and outcome values, retold here.

Assay [1] can be described thus: qHTS assay to identify small molecule antagonists of the glucocorticoid receptor (GR) signaling pathway - cell viability counter screen (AID 720693). Also: nearly all actives have a fitted effect of over 55% in size. In general terms: Quantitative high-throughput screening tests each substance at several concentrations.
Assay [2] is described as follows: qHTS assay for identifying genotoxic compounds that show differential cytotoxicity against isogenic chicken DT40 cell lines with known DNA damage response pathways - wild type cell line (AID 743012). Also: nearly all actives have a fitted effect of over 60% in size. Also: potency is read from the fitted curve at half-maximal effect. Put shortly: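 Luminescent ATP viability signal (CellTiter-Glo, 30 min RT) recorded after wild type DT40 cells were incubated with compounds for 40 h at 37 C/5% CO2.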

A short description of assay [3]: qHTS assay for identifying genotoxic compounds that show differential cytotoxicity against isogenic chicken DT40 cell lines with known DNA damage response pathways - Rev3 mutant cell line (AID 743014). Also: nearly all actives have a fitted effect of over 55% in size. Also: potency is read from the fitted curve at half-maximal effect.
Assay [4] is described as follows: qHTS assay for identifying genotoxic compounds that show differential cytotoxicity against isogenic chicken DT40 cell lines with known DNA damage response pathways - Rad54/Ku70 mutant cell line (AID 743015). Also: nearly all actives have a fitted effect of over 60% in size. Also: potency is read from the fitted curve at half-maximal effect.
A short description of assay [5]: qHTS assay to identify small molecule antagonists of the androgen receptor (AR) signaling pathway - cell viability counter screen (AID 743033; also: nearly all actives have a fitted effect of over 45% in size).
Assay [6] concerns the target Androgen receptor (Homo sapiens) (UniProt P10275). In words: qHTS assay to identify small molecule antagonists of the androgen receptor (AR) signaling pathway (AID 743035; active = well fitted inhibition curve with a large enough effect in the signal ratio in the repeat runs, not every such curve was filed as active; the % refers to the signal ratio). In short, it runs like this:
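Quantitative HTS of the Tox21 10K library used HEK293 AR-UAS-bla cells stimulated with R1881 alongside compound for 16 h at 37C, followed by beta-lactamase FRET detection (LiveBLAzer B/G, 2 h, RT).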

Assay [7] has the same target. Description: qHTS assay to identify small molecule agonists of the androgen receptor (AR) signaling pathway (AID 743036; active = well fitted activation curve with a large enough effect in the signal ratio in the repeat runs, with a control signal flat, not every such curve was filed as active; the % refers to the signal ratio). Put shortly: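 AR-UAS-bla HEK293 cells, plated 4 h before dosing, were treated with compound for 16 h at 37C. beta-Lactamase reporter read after 2 h with LiveBLAzer B/G FRET substrate at room temperature.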
The target is the same in assay [8]. In words: qHTS assay to identify small molecule agonists of the androgen receptor (AR) signaling pathway using the MDA cell line (AID 743040; also: nearly all actives have a fitted effect of over 20% in size). In short, it runs like this:
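Luciferase read-out, ONE-Glo, 30 min RT. Cells: MDA-kb2 AR-luc, MMTV promoter with AR and GR response elements. Compound exposure 16 h, 37C, 0% CO2, after 5 h pre-incubation. qHTS agonist mode.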

A short description of assay [9]: qHTS assay to identify small molecule antagonists of the androgen receptor (AR) signaling pathway using the MDA cell line - cell viability counter screen (AID 743041; also: nearly all actives have a fitted effect of over 45% in size). Put shortly: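 Cytotoxicity counter screen: MDA-kb2 AR-luc cells, compound + R1881, 16 h, 37C, 0% CO2; CellTiter-Fluor added at 15.5 h, fluorescence read after 30 min.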
In assay [10] the target is Androgen receptor (Homo sapiens) (UniProt P10275). In words: qHTS assay to identify small molecule antagonists of the androgen receptor (AR) signaling pathway using the MDA cell line (AID 743042; also: nearly all actives have a fitted effect of over 55% in size). Put shortly:
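MDA-kb2 breast carcinoma cells carrying MMTV-luciferase (AR/GR responsive) were co-treated with compounds and the agonist R1881 for 16 h at 37C. Inhibition read as ONE-Glo luminescence; CellTiter-Fluor fluorescence measured in parallel for cytotoxicity.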

Several values for one entry are separate records, joined by “and”; a condition that tells them apart may be missing. Equal entries are not always repeated. Inconclusive results are not listed. Where a structure was tested more than once in an assay, its records may differ in their call. Activity calls are given as the source filed them. Unless noted, calls follow the shape of the dose curve; as a rule, active = well fitted curve in the direction sought with a large enough effect in the repeat runs; inconclusive = weak or mixed curves; inactive = no such curve, though single readings can be large; an effect the other way counts as inactive or inconclusive.

Androgen receptor (Homo sapiens), sequence (P10275 whole entry, looked up): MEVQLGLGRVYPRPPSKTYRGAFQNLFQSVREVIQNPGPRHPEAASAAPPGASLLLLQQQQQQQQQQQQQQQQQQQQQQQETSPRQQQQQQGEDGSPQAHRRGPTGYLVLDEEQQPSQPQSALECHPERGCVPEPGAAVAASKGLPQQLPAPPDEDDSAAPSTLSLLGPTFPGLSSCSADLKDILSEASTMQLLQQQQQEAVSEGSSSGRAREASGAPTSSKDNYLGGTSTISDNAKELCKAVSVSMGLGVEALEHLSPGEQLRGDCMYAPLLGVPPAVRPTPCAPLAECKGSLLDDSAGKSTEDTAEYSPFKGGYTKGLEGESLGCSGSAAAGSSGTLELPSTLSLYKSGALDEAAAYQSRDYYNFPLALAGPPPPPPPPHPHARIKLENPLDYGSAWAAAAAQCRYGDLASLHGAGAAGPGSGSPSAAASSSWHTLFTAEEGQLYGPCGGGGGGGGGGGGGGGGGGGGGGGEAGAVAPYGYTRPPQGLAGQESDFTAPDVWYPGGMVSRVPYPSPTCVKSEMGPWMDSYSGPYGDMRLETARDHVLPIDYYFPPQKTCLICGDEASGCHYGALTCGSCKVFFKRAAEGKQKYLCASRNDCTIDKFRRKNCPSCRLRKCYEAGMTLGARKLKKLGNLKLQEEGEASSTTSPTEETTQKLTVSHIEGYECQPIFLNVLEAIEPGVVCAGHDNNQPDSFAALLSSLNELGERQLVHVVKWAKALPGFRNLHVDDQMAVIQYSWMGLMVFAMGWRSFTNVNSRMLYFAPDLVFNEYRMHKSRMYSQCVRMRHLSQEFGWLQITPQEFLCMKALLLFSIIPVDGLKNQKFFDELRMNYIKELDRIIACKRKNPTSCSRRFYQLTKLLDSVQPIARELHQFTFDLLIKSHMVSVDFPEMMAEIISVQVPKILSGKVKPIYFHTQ

As to `CC(O)COc1ccccc1` (stereo not drawn), the Potency result in [1], in assay [2], in assay [3], in assay [4], in [6] and in [8] was “inactive” throughout. The Potency result in assay [9] and in assay [10] was “inactive” throughout. For the same compound, the compound was classed as inactive in assay [5] and in assay [7].

With `CC(=O)/C=C/C1=C(C)CCCC1(C)C`, the Potency entry in assay [1], in [2], in [3] and in assay [4] was “inactive” each time. In addition, the result in [5] was inactive.

Consider `Cn1cnc2c1c(=O)[nH]c(=O)n2C`, for which the Potency entry in [1], in assay [2], in [3] and in assay [4] was “inactive” throughout. For the same compound, the result in [5] was inactive.

Take `N[C@@H](Cc1c[nH]c2ccccc12)C(=O)O`: the Potency result in assay [1], in [2], in assay [3] and in [4] was “inactive” throughout. The call in [5] was inactive.

In the case of `NC(=O)N/N=C/c1ccc([N+](=O)[O-])o1`, the Potency entry in [1] is “inactive”. The Potency entry in assay [2] is “inactive and 30.6 µM (active)”; in assay [3], “inactive and 43.3 µM (active)”; in assay [4] it was 29.8 µM (active) and inactive and 38.6 µM (active). The result in assay [5] was inactive.

For `O=C(OCc1ccccc1)c1ccccc1`, the Potency result in assay [1], in assay [2], in assay [3] and in assay [4] was “inactive” throughout. For the same compound, the call in assay [5] was inactive.

For `O=C(O)CN(CC(=O)O)CC(=O)O`, the Potency entry in assay [1], in assay [2], in assay [3], in assay [4] and in assay [9] was “inactive” each time. Moreover, in assay [5], the call was inactive.

On to `O=C(O)Cc1cccc2ccccc12`, for which the Potency result in assay [1], in [2], in assay [3], in assay [4] and in assay [9] was “inactive” each time. Besides, the compound was classed as inactive in assay [5].

Take `CCCCOCCOCCSC#N`: the Potency result in assay [1], in assay [2], in [3], in assay [4] and in assay [9] was “inactive” throughout. The compound was called inactive in [5].

Consider `O=C(O)CCCCC1CCSS1` (stereo not drawn), for which the Potency entry in [1], in [2] and in [4] was “inactive” in each case. In addition, the result in [5] was inactive.

Turning to `CCCCCCCCOc1ccc(C(=O)c2ccccc2)c(O)c1`, the Potency entry in [1] and in [2] was “inactive” in each case. The Potency entry in [4] is “inactive and 68.6 µM (active)”. Besides, the compound was classed as inactive in assay [5].

`COC(=O)c1ccc(C=O)cc1`: the Potency result in assay [1], in [2], in [3], in assay [4] and in [9] was “inactive” throughout. Besides, in assay [5], the compound was called inactive.

For `Cc1c(N(C)CS(=O)(=O)O)c(=O)n(-c2ccccc2)n1C`, the Potency entry in assay [1], in [2] and in assay [4] was “inactive” throughout. Besides, the compound was called inactive in [5].

For the compound `Cc1c(N(C)C)c(=O)n(-c2ccccc2)n1C`, the Potency entry in assay [1], in [2], in assay [3], in [4] and in [9] was “inactive” throughout. Also, in assay [5], the compound was classed as inactive.

As to `CN(C)C=O`, the Potency result in assay [1], in [2], in [3], in assay [4] and in assay [9] was “inactive” throughout. Further, the result in [5] was inactive.

For the compound `O=c1cc[nH]c(=O)[nH]1`, the Potency result in [1], in assay [2], in [3], in assay [4] and in assay [9] was “inactive” each time. Moreover, the result in [5] was inactive.

For `CCCCNC(=O)NS(=O)(=O)c1ccc(N)cc1`, the Potency entry in assay [1], in [2], in assay [3], in assay [4] and in [9] was “inactive” each time. Besides, the outcome in [5] was inactive.

For `C1CNCCN1`, the Potency result in assay [1], in assay [2] and in assay [9] was “inactive” each time. Further, the Potency result in [3] was “inactive and 62.9 µM (active)”; in [4] it was “inactive and 62.9 µM (active)”. Also, the outcome in assay [5] was inactive.

For the compound `COc1ccccc1O`, the Potency entry in [1], in assay [2] and in [4] was “inactive” in each case. Besides, the compound was called inactive in [5].

Consider `Cc1ccc(O)c(-n2nc3ccccc3n2)c1`, for which the Potency result in assay [1], in assay [2], in assay [3] and in assay [9] was “inactive” in each case. In [4], the Potency was 26.6 µM (active) and inactive. Besides, the outcome in assay [5] was inactive.

Take `OCCCc1ccccc1`: the Potency entry in [1], in [2], in assay [3], in [4] and in [9] was “inactive” in each case. Besides, in [5], the compound was called inactive.

Turning to `C[C@]12C[C@H](O)[C@H]3[C@@H](CCC4=CC(=O)CC[C@@]43C)[C@@H]1CC[C@@H]2C(=O)CO`, the Potency entry in [1], in [2], in assay [3] and in assay [9] was “inactive” each time. Also, the Potency in assay [4] was 48.6 µM (active). Besides, the compound was classed as inactive in assay [5].

`OC[C@@H](O)[C@@H](O)[C@H](O)[C@H](O)CO`: the Potency entry in assay [1], in assay [2], in [3], in [4] and in [9] was “inactive” each time. The compound was called inactive in [5].

In the case of `COc1ccc(C(=O)c2ccccc2)c(O)c1`, the Potency result in [1], in assay [2], in assay [3], in assay [6], in assay [8] and in [10] was “inactive” each time. Further, in assay [5], the outcome was inactive.

Turning to `Cc1cccc2ccccc12`, the Potency entry in assay [1], in [2] and in assay [4] was “inactive” in each case. In addition, the outcome in assay [5] was inactive.

Take `Nc1ccc(N=Nc2ccccc2)c(N)n1`: the Potency entry in assay [1] and in assay [9] was “inactive” in each case. The Potency in [2] was 4.22 µM (active) and 61.1 µM (active); in assay [3], 4.22 µM (active); in assay [4] it was 7.5 µM (active). The call in assay [5] was inactive.

As to `COC1=CC(=O)C[C@@H](C)[C@]12Oc1c(Cl)c(OC)cc(OC)c1C2=O`, the Potency result in [1] and in [9] was “inactive” each time. Also, the Potency in assay [2] was 26.6 µM (active) and 54 µM (active) and 27.3 µM (active); in [3], 30.4 µM (active) and 30.6 µM (active); in [4], 30.4 µM (active) and 27.3 µM (active). Besides, the call in assay [5] was inactive.

As for `N[C@@H](Cc1c[nH]c2ccc(O)cc12)C(=O)O`, the Potency result in assay [1], in assay [2] and in assay [4] was “inactive” throughout. In addition, the result in assay [5] was inactive.

Take `CCN(CC)CCOC(=O)c1ccc(N)cc1`: the Potency entry in assay [1], in assay [2], in [3], in assay [4] and in assay [9] was “inactive” each time. In assay [5], the call was inactive.

On to `CN/C(=C\[N+](=O)[O-])NCCSCc1ccc(CN(C)C)o1`, for which the Potency result in assay [1], in assay [2], in [3], in assay [4] and in assay [9] was “inactive” each time. Further, the call in assay [5] was inactive.
